From PubChem
BAZ2B block = inhibitors of human BAZ2B bromodomain; Q9UIF8; 4.4% of 360,000 active; AlphaScreen BAZ2B-H3K14Ac peptide displacement; Potency, µM (doses to about 114 µM), without a hit: at the highest dose activity change, negative = inhibition, usual class: inhibitors; note: % is set by controls: 0 for no effect and ±100 for the full control effect; nearly all actives have a fitted effect of over 60% in size
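Inhibition is scored as reduced AlphaScreen emission. The BAZ2B/b-H3(5-23)K14Ac complex (50 nM each) in PBS pH 7.4, 0.01% Tween-20 meets compound (up to 110 uM) for 30 min at RT before bead addition.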
HP1b binding inh = inhibitors of HP1-beta chromodomain binding to methylated histone tails; P83916; AlphaScreen HP1-beta / biotin-H3K9me3 peptide binding; Potency, µM (series often up to 114 µM), inactives show at the highest dose activity change, negative = inhibition, hits mostly inhibitors; 0.56% of 390,000 active; AID 540317; note: nearly all actives have a fitted effect of over 70% in size
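Compound inhibition of the preformed complex between 50 nM HP1-beta and 50 nM biotinylated H3K9me3 peptide was read by AlphaScreen. Buffer was PBS pH 7.4 with 0.01% Tween-20. Incubations ran 30 min at room temperature, with 10 ug/mL donor/acceptor beads.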
G9a inh = blocks human histone lysine methyltransferase G9a. Potency, µM (highest dose often 102 µM), for the others: top-dose activity, negative = inhibition, usual class: inhibitors. G9a H3K9 monomethylation, AlphaScreen, 2 h. 8.8% of 350,000 active. Q96KQ7; note: % is set by controls: 0 for no effect and ±100 for the full control effect; nearly all actives have a fitted effect of over 75% in size
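G9a (20 nM) was preincubated 15 min with compound, then reacted 2 h at room temperature with 500 nM biotin-H3K9 peptide and 20 µM SAM. Monomethyl-H3K9 detected by AlphaScreen using anti-H3K9me1 antibody.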
JMJD2A Tudor = inhibitors of human JMJD2A Tudor domain; O75164; Potency, µM (doses to about 114 µM), for inactives: top-dose activity change, negative = inhibition, actives largely listed as inhibitors; AID 504339; 4.4% of 390,000 active; AlphaScreen JMJD2A-Tudor / H3K4me3 peptide binding; note: % is set by controls: 0 for no effect and ±100 for the full control effect; nearly all actives have a fitted effect of over 50% in size
Sfp PPTase inh = Sfp phosphopantetheinyl transferase inhibition | Q9F4F7 | Biochemical Sfp PPTase activity, qHTS | Potency, µM, without a hit: largest response in the series, negative = inhibition, actives largely listed as inhibitors | 3.5% of 310,000 active;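 note: the enzyme is Sfp with the accession as filed and its product quenches rhodamine fluorescence; 0% = enzyme reaction without inhibitor and -100% = no enzyme wells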
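With Hepes-Na pH 7.6 buffer containing 10 mM MgCl2, Sfp (15 nM) modified BHQ-2-YbbR (12.5 uM) using rhodamine-CoA (5 uM). Two reads 30 minutes apart at 525/598 nm yielded each well's rate.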
PLK1 PBD block = inhibitors of human PLK1 polo-box domain binding | P53350 | AID 720504 | Plk1 PBD binding of FITC phosphopeptide, fluorescence polarization | 2.8% of 360,000 active | Potency, µM, inactives show max response, negative = inhibition, hits mostly inhibitors; note: series mostly up to about 57 µM; % is set by controls: 0 for no effect and ±100 for the full control effect; nearly all actives have a fitted effect of over 65% in size
The depositor's hits bear a star; u = inconclusive; x = not tested or not shown; [ ] = another dose, or the depositor's remark. Hits are enriched below; roughly 12% of the tested compounds scored in any of these assays. Calls come from the whole dose curve; as a rule, active = well fitted curve in the direction sought with a large enough effect; inconclusive = small, poorly fitted or top-dose-only effect, or another doubt; inactive = no such curve, though single readings can be large; an effect the other way counts as inactive or inconclusive. Potency is the fitted concentration of half-maximal effect.

SMILES | BAZ2B block | HP1b binding inh | G9a inh | JMJD2A Tudor | Sfp PPTase inh | PLK1 PBD block
Cc1cc(C)cc(N(CC(=O)N2CCN(c3ccccc3)CC2)S(=O)(=O)c2c(C)noc2C)c1 | -10.9% | 0.5% | u | u | -7.5% | 23.8µM*
COc1cccc(Cn2ncc3c4sc(C)cc4n(C)c3c2=O)c1 | x | x | x | -19.2% | x | x
O=C(N/N=C\c1ccncc1)c1ccccc1O | -8.5% | 17.6% | -2.3% | -9.8% | 0.5% | -13.5%
Cc1cc(NC(=O)CSc2nnc(C3COc4ccccc4O3)o2)no1 (configuration not stated) | 50.1µM* | 8.3% | u | -10.8% | -1.2% | -26.2%
Cc1ccc(/C=C2\CCC3=C2OC(N)=C(C#N)C3c2ccc(C)cc2)cc1 (configuration not stated) | -37.1% | 7.2% | u | -34.9% | 6.0% | -0.6%
CCOC(=O)c1[nH]c(C)c(C(=O)NCc2ccccc2Cl)c1C | -14.3% | 42.5% | -12.2%[59 µM] | -15.2% | x | x
Cc1cccc(NC(=O)c2cccc(S(=O)(=O)Nc3c(C)n(C)n(-c4ccccc4)c3=O)c2)c1 | x | -3.2% | x | -6.8% | x | 1.9%
CN(C)CCN(C(=O)c1ccc2c(c1)OCCO2)c1nc2cc3c(cc2s1)OCO3 | u | -25.0% | x | u | -9.9% | -10.6%
COc1ccc(C(=S)N2CCCC2)cc1Br | 1.9% | 48.8% | 4.6% | 1.4% | 2.2% | -5.9%
O=C(CN1CCN(Cc2ccccc2)CC1)N1CCCc2ccccc21 | 20µM* | u | u | 4.47µM* | u | -14.1%
O=C(C1CCN(S(=O)(=O)c2ccccc2)CC1)N1CCC1 | 9.1% | 32.8% | 7.5%[59 µM] | 1.4% | x | -0.3%
CN1CCN(C(=O)c2ccccc2NS(=O)(=O)c2ccc(F)cc2)CC1 | 2.4% | 27.6% | -47.7%[59 µM] | -4.4% | x | -13.7%
Cn1cccc1Cc1nnc(SCC(=O)NCC2CCCO2)n1CCc1ccccc1 (configuration not stated) | -0.3% | 12.1% | 15.1%[2.33 µM] | -34.2% | -9.3% | -1.9%
Cc1ccc(C(=O)/C=C/c2ccc3c(c2)OCCO3)c(O)c1 | u | u | 39.8µM* | 31.6µM* | -27.5% | -8.2%
CCN1CCN(CC(O)COC(C)C)CC1 (configuration not stated) | 0.0% | -3.9% | 50.1µM* | -13.9% | -5.8% | -8.1%
CCOc1cc(OCC)cc(C(=O)Nc2cccc(C(C)=O)c2)c1 | -0.2% | 19.9% | -47.8%[59 µM] | -16.6% | -7.1% | -0.4%
O=[N+]([O-])c1ccc(/C=N\N2CCN(Cc3ccccc3Cl)CC2)cc1 | x | x | x | x | x | -7.7%
O=C(Nc1cccc(-c2nc3ncccc3o2)c1)c1ccc2c(c1)OCO2 | x | -13.7%[57 µM] | x | u | x | 26.7µM*
COc1ccc(OC)c(NC(=O)CC2SC(=Nc3ccc(F)cc3)N(CCC3=CCCCC3)C2=O)c1 (configuration not stated) | u | 5.1% | 50.1µM* | -24.2% | 5.7% | -3.3%
CCCCN(CCCN)c1ccc(Br)cn1 | x | 13.2% | x | -21.1% | x | x
CC1(C)Cc2c(c(=S)nc(-c3ccccc3)n2CCOCCO)CO1 | -23.3% | 34.8% | -43.2%[59 µM] | -13.2% | -6.1% | -26.6%
Cc1ccc(S(=O)(=O)N2CCN(c3nc(-c4cccs4)nc4ccccc34)CC2)c(C)c1 | x | 41.9% | x | -7.5% | x | x
COc1cc(OC)cc(-c2nc(-c3ccccc3OC)no2)c1 | 46.3% | -8.8% | -14.8%[59 µM] | u | -11.5% | 26.7µM*
CSc1ccc(S(=O)(=O)N2CCC(C(=O)Nc3ccccc3C(F)(F)F)CC2)cc1 | -20.2% | 18.0% | 6.2% | -13.0% | 6.1% | -2.2%
COC(=O)c1ccccc1NC(=O)C(C)Oc1ccccc1 (configuration not stated) | 111.4% | 86.0% | 68.0%[59 µM] | u | 16.1% | 2.99µM*
SMILES | BAZ2B block | HP1b binding inh | G9a inh | JMJD2A Tudor | Sfp PPTase inh | PLK1 PBD block
Cc1ccc(S(=O)(=O)N2CCN(C(=O)CN3CCN(c4ccc(O)cc4)CC3)CC2)cc1 | x | u | x | 44.7µM* | x | -6.5%
O=C(O)c1ccc(-n2cccc2/C=C2/NC(=O)N(c3ccccc3)C2=O)cc1 | 12.6µM* | 15.8µM* | 8.91µM* | 25.1µM* | -20.4% | 18.9µM*
CCOc1ccc(C2NC(=O)C(C#N)=C(S)N2c2ccc(C)cc2)cc1OC (configuration not stated) | -27.2% | 22.4% | u | -17.9% | 44.7µM* | -23.8%
CCC(CC)C(=O)Nc1nnc(SCc2cc(=O)c3ccccc3[nH]2)s1 | 3.2% | 12.6%[57 µM] | 12.5%[59 µM] | -8.8% | x | x
CC(C)(C)C(=O)OCCNc1nc(-c2cccs2)nc2ccccc12 | x | 52.7% | x | -8.8% | x | x
COc1ccc(OC)c(C(=O)/C=C/c2cccnc2)c1 | -40.5% | 35.2% | 50.1µM* | -8.2% | -28.2% | -12.0%
Cc1ccc(CN2CCNC(=O)C2CC(=O)N(C)C2CCOCC2)cc1 (configuration not stated) | 2.7% | 40.0% | 50.1µM* | -7.5% | 6.4% | -2.4%
CC(Oc1ccc(F)cc1)C(=O)Nc1ccc(N2CCOCC2)cc1N1CCOCC1 (configuration not stated) | -33.5% | 3.5% | 56.2µM* | -16.1% | x | -4.5%
Cc1ccc(C(=O)NCCc2c[nH]c3ccccc23)c(C)c1 | 50.1µM* | -8.2% | -44.4% | -26.2% | 0.7% | -8.4%
Nc1ncnc2c1ncn2C1CCCC(CO)O1 (configuration not stated) | x | 22.8%[57 µM] | x | -5.5% | x | 1.3%
COc1ccc2nc(NC(=S)N(C)C)sc2c1 | u | u | 1.41µM* | 25.1µM* | u | 5.32µM*
COc1ccc(N(Cc2ccccc2)N=O)cc1 | 0.5% | 51.5% | 39.8µM* | 26.9% | 17.7% | -14.3%
Cc1ccc(-c2nnc3ccc(SCC(=O)OCc4ccccc4)nn23)cc1 | x | 12.3%[57 µM] | x | 12.3%[57.1 µM] | x | x
CCC(C)NC(=S)N1CCN(Cc2ccc3c(c2)OCO3)CC1 (configuration not stated) | 50.1µM* | -10.6% | 25.1µM* | -6.8%[11.4 µM] | -8.2% | u
CCOc1cccc2sc(N(CCN(C)C)C(=O)CCS(=O)(=O)c3ccccc3)nc12 | x | 30.7% | x | -28.1% | x | -0.9%
CC(=O)c1c(O)c(C)c(O)c2c1OC1=CC(=O)C(C(C)=O)C(=O)C12C (configuration not stated) | x | x | x | x | 10.5% | x
O=C(Nc1nc(-c2ccccn2)cs1)C12CC3CC(CC(O)(C3)C1)C2 | 14.1µM* | u | 28.2µM* | -5.3%[11.4 µM] | 39.8µM* | u
Cc1ccccc1SCC(=O)OCC(=O)NCCNC(=O)COC(=O)CSc1ccccc1C | -13.3% | 37.2% | 50.1µM* | -8.5% | x | 2.9%
COc1cc(OC)c2cc(-c3ccncc3)cnc2c1 | x | x | x | x | -10.3% | x
c1cncc(-c2nn3c(Cn4nnc5ccccc54)nnc3s2)c1 | 13.7% | -22.0% | 12.9%[2.33 µM] | -8.6% | 31.6µM* | 16.8µM*
COc1cccc(CN2CC(C(=O)NCCOc3ccccc3F)CCC2=O)c1 (configuration not stated) | 0.0% | 7.3% | -0.7% | -25.7% | 15.4% | 33.6µM*
